Source: PubChem BioAssay (NCI)
About 83,000 compounds went through this panel and 20% of them were active in at least one assay; those are over-represented in the sample as a whole.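 Values shown are percent growth following 48 h exposure of cells in 96-well plates to a single concentration of compound; below 10 was considered active.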 Unmarked numbers belong to inactive results. Calls of active or inactive are those of the source.

Tests used:
Test in all cases: NCI-60 one-dose screen, 48 h (100 = growth as untreated, 0 = no growth, -100 = all killed)
Details in all cases: 10 µM unless noted
NCI-H23 lung = test system: NCI-H23 lung
NCI-H226 lung = test system: NCI-H226 lung
NCI-H322M lung = test system: NCI-H322M lung
HOP-62 NSCLC = test system: HOP-62 NSCLC
NCI-H460 lung = test system: NCI-H460 lung
HOP-92 NSCLC = test system: HOP-92 NSCLC
NCI-H522 lung = test system: NCI-H522 lung
A549/ATCC NSCLC = test system: A549/ATCC NSCLC
786-0 renal = test system: 786-0 renal
COLO 205 colon = test system: COLO 205 colon
DU-145 prostate = test system: DU-145 prostate
K-562 leukemia = test system: K-562 leukemia
MALME-3M melanoma = test system: MALME-3M melanoma
MDA-MB-231 breast = test system: MDA-MB-231 breast
RXF 393 renal = test system: RXF 393 renal
SF-268 CNS = test system: SF-268 CNS
SF-295 CNS = test system: SF-295 CNS
SF-539 CNS = test system: SF-539 CNS
UACC-257 melanoma = test system: UACC-257 melanoma
M14 melanoma = test system: M14 melanoma

Compound	growth (NCI-H23 lung)	growth (NCI-H226 lung)	growth (NCI-H322M lung)	growth (HOP-62 NSCLC)	growth (NCI-H460 lung)	growth (HOP-92 NSCLC)	growth (NCI-H522 lung)	growth (A549/ATCC NSCLC)	growth (786-0 renal)	growth (COLO 205 colon)	growth (DU-145 prostate)	growth (K-562 leukemia)	growth (MALME-3M melanoma)	growth (MDA-MB-231 breast)	growth (RXF 393 renal)	growth (SF-268 CNS)	growth (SF-295 CNS)	growth (SF-539 CNS)	growth (UACC-257 melanoma)	growth (M14 melanoma)
COc1ccc(/C(C)=C(\c2ccc(OCCN3CCOCC3)cc2)c2ccc(OC(=O)Cc3ccccc3)cc2)cc1	95.1%	110%	111%	108%	110%	105%	94.9%	94.3%	104%	109%	102%	91%	104%	109%	111%	100%	108%	112%	109%	104%
COC(=O)[C@]12CCC(C)(C)C[C@H]1[C@H]1C(=O)C[C@@H]3[C@@]4(C)C[C@@]5(CC(C)(C)[C@@H]4CC[C@@]3(C)[C@]1(C)CC2)OO[C@@](C)(C(F)(F)F)O5	89%	86.5%	109%	100%	101%	98.8%	76.7%	98%	97.8%	134%	107%	88.3%	108%	94.8%	95.3%	93.1%	95.7%	101%	102%	99.2%
Oc1c(O)c(Cl)c(Cl)c(Cl)c1Cl	26.7%	36.8%	44.5%	40.1%	15.4%	1.08% (active)	-19.6% (active)	20.5%	57.2%	69.8%	47.5%	24.2%	64.7%	44.8%	7.31% (active)	24.2%	9.55% (active)	20.9%	-9.22% (active)	39.6%
CC[C@H](C)[C@H](NC(=O)c1cccn1C)C(=O)N(C)[C@H](C[C@@H](OC(C)=O)c1nc(C(=O)N[C@@H](Cc2ccccc2)C[C@H](C)C(=O)OC)cs1)C(C)C	22.8%	7.57% (active)	37.6%	10.1%	6.58% (active)	22.4%	-19.3% (active)	14.4%	12.7%	-69.7% (active)	5.31% (active)	6.81% (active)	73.6%	-13.7% (active)	3.6% (active)	19.1%	7.85% (active)	-12.7% (active)	51.8%	-0.428% (active)
CC(C)=CC1C(C(=O)OCc2cccc(Oc3ccccc3)c2)C1(C)C (stereo not given)	88.6%	102%	96.5%	110%	98.6%	56.8%	73.5%	92.4%	81.3%	101%	109%	92.6%	87.8%	90.2%	121%	113%	90.3%	110%	104%	95.3%
CN1C(=O)C(=Cc2cn(CCCCCCn3c4ccccc4c(=O)c4ccccc43)c3ccccc23)C(=O)N(C)C1=O	79.9%	-20.8% (active)	99.4%	89.1%	85.1%	97.5%	94.9%	103%	97.4%	102%	105%	88.3%	103%	103%	115%	94.6%	95%	86%	104%	94%
O=C1OCCC1Br (stereo not given)	103%	103%	97.7%	105%	105%	85.6%	83.9%	99.8%	106%	120%	106%	80.9%	97.8%	103%	114%	108%	105%	95.6%	83%	109%
CCOC(=O)[C@@H](C)C[C@H](Cc1ccccc1)NC(=O)c1csc([C@@H](C[C@H](C(C)C)N(C)C(=O)[C@H](CCC(C)C)NC(=O)[C@H]2CCCCN2C)OC(C)=O)n1	25.3%	27.7%	28.2%	13.8%	5.8% (active)	-1.79% (active)	-27% (active)	8.64% (active)	3.93% (active)	-75.2% (active)	15.7%	7.91% (active)	33.1%	1.66% (active)	12.6%	22.1%	12.2%	-10.2% (active)	46.9%	-7.2% (active)
COc1cc(C=Nc2cccc(Br)c2)ccc1N(CCCl)CCCl	72.7%	75.2%	132%	89%	21.9%	74.8%	-81.5% (active)	64.9%	94.4%	78.5%	87.6%	88.4%	128%	91.2%	2.86% (active)	80.3%	44.4%	67.9%	96.6%	94%
C/C1=C/C(=O)O[C@@H]2C[C@@H](CC[C@H](C)/C=C\C=C\CC1)O[C@@](O)([C@@H]1CSC(=O)N1CO)C2	13.9%	46.1%	41.7%	-25.7% (active)	26.9%	-82.5% (active)	-52.3% (active)	20.3%	6.79% (active)	-55.5% (active)	22.9%	22.2%	14%	13.7%	-35.4% (active)	-37.7% (active)	13.5%	-3.61% (active)	13.9%	34.5%
CCCC[C@H](NC(=O)[C@H]1CCCCN1C)C(=O)N(C)[C@H](C[C@@H](OC(C)=O)c1nc(C(=O)N[C@@H](Cc2ccccc2)C[C@H](C)C(=O)OCC)cs1)C(C)C	27.1%	32.8%	32.9%	18.1%	6.75% (active)	18.1%	-25% (active)	11%	3.81% (active)	-69.9% (active)	16.2%	7.31% (active)	37.4%	5.49% (active)	28.8%	21.6%	16.9%	-11.1% (active)	49.5%	1.33% (active)
C[C@]12CC[C@H]3[C@@H](C[C@@H]4SC(Nc5ccccc5)=N[C@@]45CC(O)CC[C@]35C)[C@@H]1CCC2O (stereo not given in full)	67.3%	63.9%	78.4%	34.2%	6.06% (active)	104%	25.8%	57.1%	-49.7% (active)	57.1%	14.2%	4.96% (active)	71.2%	35.8%	-32.3% (active)	9.68% (active)	7.36% (active)	-34.3% (active)	69.3%	53.4%
COC(=O)CCc1c[nH]c2ccc(N(CCCl)CCCl)cc12	31.1%	79%	95.1%	47.5%	17.4%	84.4%	42.3%	44%	24.8%	68.8%	33.3%	70.7%	71%	121%	46.8%	40.6%	32.9%	23.2%	85.9%	45.4%
COc1cc([C@@H]2c3cc4c(cc3[C@H](OC(C)=O)[C@H]3COC(=O)[C@@H]23)OCO4)cc(OC)c1OC	0.572% (active)	33.2%	36.3%	10.6%	-4.08% (active)	27.2%	-34.7% (active)	10.5%	2.27% (active)	-75.8% (active)	3.27% (active)	11.2%	57.1%	8.36% (active)	52%	33%	-15.7% (active)	-33.4% (active)	49.2%	-15.2% (active)
C1CCC([PH+](C2CCCCC2)C2CCCCC2[PH+](C2CCCCC2)C2CCCCC2)CC1.[Au].[CH-]1CCCCC1CC1CCCC[N-]1 (stereo not given)	-46.3% (active)	-50.6% (active)	-42% (active)	-30.6% (active)	-56.4% (active)	-34.4% (active)	-40.7% (active)	-44.4% (active)	-89.6% (active)	-47.7% (active)	-51.1% (active)	3.54% (active)	-43.5% (active)	-44.6% (active)	-92.7% (active)	-33.6% (active)	-38.8% (active)	-75.1% (active)	-37.3% (active)	-54.6% (active)
CCCCN1CCCC[C@@H]1C(=O)N[C@H](C(=O)N(C)[C@H](C[C@@H](OC(C)=O)c1nc(C(=O)NC2CCC(C(=O)OC)CC2)cs1)C(C)C)C(C)C (stereo not given in full)	48.4%	71.8%	40.5%	23%	9.59% (active)	37%	-11.8% (active)	24.2%	36.7%	7.59% (active)	9.02% (active)	9.52% (active)	43.8%	45.7%	18.3%	48.8%	18.6%	-5.06% (active)	59.4%	-2.18% (active)
